# Measurements reported in the supplement of paper PMC7595190.
# Values without a mark were called inactive.
# Assays:
# Experiment in all cases: CellTox Green cytotoxicity fluorescence relative to DMSO vehicle (fold of vehicle RFU); higher = more cell death (loss of membrane integrity), active = 2 or more
# [1] = system: CMK
# Outline: (§1)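 Single compounds from the Selleckchem apoptosis library were applied at final 0.01, 0.1 and 1 µM (0.1% DMSO vehicle) to MV4-11, CMK and Kasumi-1 cells seeded at 4.0 × 10^4 cells per well with CellTox Green reagent. After incubation at 37 °C, 5% CO2, fluorescence was read at 24, 48 and 72 h. Cytotoxicity, meaning loss of membrane integrity, is shown as fold of the DMSO vehicle signal.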
# [2] = system: Kasumi-1
# Outline: as §1
# [3] = system: MV4-11
# Outline: as §1
Compound,"CellTox Green cytotoxicity fluorescence ([1]; 0.01 µM, 24 h)","CellTox Green cytotoxicity fluorescence ([1]; 0.01 µM, 48 h)","CellTox Green cytotoxicity fluorescence ([1]; 0.01 µM, 72 h)","CellTox Green cytotoxicity fluorescence ([1]; 0.1 µM, 24 h)","CellTox Green cytotoxicity fluorescence ([1]; 0.1 µM, 48 h)","CellTox Green cytotoxicity fluorescence ([1]; 0.1 µM, 72 h)","CellTox Green cytotoxicity fluorescence ([1]; 1 µM, 24 h)","CellTox Green cytotoxicity fluorescence ([1]; 1 µM, 48 h)","CellTox Green cytotoxicity fluorescence ([1]; 1 µM, 72 h)","CellTox Green cytotoxicity fluorescence ([2]; 0.01 µM, 24 h)","CellTox Green cytotoxicity fluorescence ([2]; 0.01 µM, 48 h)","CellTox Green cytotoxicity fluorescence ([2]; 0.01 µM, 72 h)","CellTox Green cytotoxicity fluorescence ([2]; 0.1 µM, 24 h)","CellTox Green cytotoxicity fluorescence ([2]; 0.1 µM, 48 h)","CellTox Green cytotoxicity fluorescence ([2]; 0.1 µM, 72 h)","CellTox Green cytotoxicity fluorescence ([2]; 1 µM, 24 h)","CellTox Green cytotoxicity fluorescence ([2]; 1 µM, 48 h)","CellTox Green cytotoxicity fluorescence ([2]; 1 µM, 72 h)","CellTox Green cytotoxicity fluorescence ([3]; 0.01 µM, 24 h)","CellTox Green cytotoxicity fluorescence ([3]; 0.01 µM, 48 h)","CellTox Green cytotoxicity fluorescence ([3]; 0.01 µM, 72 h)","CellTox Green cytotoxicity fluorescence ([3]; 0.1 µM, 24 h)","CellTox Green cytotoxicity fluorescence ([3]; 0.1 µM, 48 h)","CellTox Green cytotoxicity fluorescence ([3]; 0.1 µM, 72 h)","CellTox Green cytotoxicity fluorescence ([3]; 1 µM, 24 h)","CellTox Green cytotoxicity fluorescence ([3]; 1 µM, 48 h)","CellTox Green cytotoxicity fluorescence ([3]; 1 µM, 72 h)"
CCCCCCCCCCCC1=C(O)C(=O)C=C(O)C1=O [Embelin],1.03,1.04,1.09,0.994,0.99,0.973,0.986,1.04,1.05,0.991,0.988,0.992,1.01,0.999,0.996,1.02,1.03,1.04,1.01,1,1,1,0.999,1,1.02,1,1.01
COc1nc(-c2ccc3c(c2)OCO3)n(-c2ccc(NC(=O)CSc3ccccc3)cc2)n1 [SecinH3],1.03,1.04,1.05,0.992,0.997,0.985,0.996,1.01,1.01,1.02,1.03,1.04,1.02,1.02,1.01,0.941,0.989,1.02,–,–,–,–,–,–,–,–,–
CN1CCN(CCCNc2ncc(Cl)c(-c3cc4c(C(=O)NC5CC5)cccc4s3)n2)CC1,0.99,0.985,0.953,0.97,0.978,0.95,0.956,0.993,1,0.943,0.931,0.891,0.958,0.947,0.949,0.953,1.03,1.01,–,–,–,–,–,–,–,–,–
O=C(COc1ccc(Cl)cc1)NC1CCC(NC(=O)COc2ccc(Cl)cc2)CC1 (configuration not stated),0.999,0.971,0.929,0.975,0.97,0.973,0.971,1.02,1.01,1.02,0.993,0.987,0.991,0.965,0.954,0.966,0.962,0.961,0.993,0.994,0.983,1.01,1.02,1.01,0.994,1.01,0.992
Fc1ccc(CNc2ncnc3ccc(F)cc23)cc1 [Spautin-1],0.96,1.08,1.16,0.971,0.943,0.916,0.983,0.967,0.917,1.03,1.04,0.987,1,1,0.997,1.04,1.01,1.01,0.982,0.965,0.962,0.962,0.942,0.936,1.03,1.02,1.02
CN[C@@H](C)C(=O)N[C@H](C(=O)N1CCC[C@H]1c1nc(C(=O)c2ccc(F)cc2)cs1)C1CCCCC1,0.96,0.958,0.993,0.965,0.981,1.03,0.964,0.991,0.981,0.997,0.955,0.955,0.998,1.02,1.04,1.03,1.1,1.17,–,–,–,–,–,–,–,–,–
C=CCc1cccc(/C=N/NC(=O)CN2CCN(Cc3ccccc3)CC2)c1O,0.917,0.909,0.921,0.92,0.917,0.953,0.913,0.937,1.06,1,0.934,0.93,0.918,0.918,0.918,0.916,0.914,0.892,–,–,–,–,–,–,–,–,–
CN[C@@H](C)C(=O)N[C@H](C(=O)N1CCC[C@H]1C(=O)Nc1snnc1-c1ccccc1)C1CCCCC1,0.986,0.984,0.983,1.01,1,1.02,1.01,1.02,0.959,0.983,0.949,0.94,1.01,1.03,1.07,0.988,1.04,1.1,1.01,0.97,0.974,0.988,0.993,1,1.01,1.03,1.04
CC(=NNC(=S)N1CCC1)c1ccccn1,0.934,0.962,1.02,0.922,1.29,1.42,1.04,1.42,1.4,1.01,1.03,1.19,0.971,1.18,1.6,1.02,1.25,1.49,0.984,1.31,2.11 (active),0.983,1.53,2.27 (active),1.02,1.38,1.68
CCC(CC)n1ccc2c(C(=O)NCc3c(C)cc(C)[nH]c3=O)cc(C#N)cc21,0.768,0.767,0.8,–,–,–,–,–,–,–,–,–,0.942,0.956,0.925,1.01,0.971,0.978,0.856,0.857,0.869,–,–,–,–,–,–
CCN(CC)CCNC(=O)c1c(C)[nH]c(/C=C2\C(=O)Nc3ccc(F)cc32)c1C [Sunitinib],1.02,1.01,0.896,1,0.997,0.964,1.05,1.16,1.04,0.988,1.01,1.11,1.03,1.15,1.18,1.08,1.32,1.45,1.02,1.06,1.04,1.09,1.42,1.78,1.11,1.44,1.72
COc1cc(C(=O)O)ccc1NC(=O)[C@@H]1N[C@@H](CC(C)(C)C)[C@](C#N)(c2ccc(Cl)cc2F)[C@H]1c1cccc(Cl)c1F [Idasanutlin],0.938,0.944,0.96,0.943,0.953,1.01,0.963,1.01,0.933,1.01,0.971,0.962,0.966,0.949,0.947,1.01,1.03,1.03,0.983,0.967,0.97,0.971,0.958,0.972,0.967,1.03,1.1
CC(C)(C)C[C@@H]1N[C@@H](C(=O)N[C@H]2CC[C@H](O)CC2)[C@H](c2cccc(Cl)c2F)[C@]12C(=O)Nc1cc(Cl)ccc12,0.996,1.03,1.05,0.963,0.971,0.947,1.02,1.04,1.01,1,0.996,1.03,0.991,0.994,1,0.906,1.02,1.04,1.04,1.03,1.05,0.993,1.11,1.22,1.26,2.25 (active),2.49 (active)
C[C@H]1Oc2cc(cnc2N)-c2c(nn(C)c2C#N)CN(C)C(=O)c2ccc(F)cc21,0.989,0.966,0.982,0.951,0.957,0.948,1,1.05,1.07,1.05,1.01,1.01,1.01,0.988,0.997,0.922,0.929,0.914,0.984,0.959,0.958,0.992,0.992,0.992,0.964,0.976,0.975
